For five compounds, composite z-score, composite Z-score and z-score results are on record in PubChem BioAssay.

The source made the active and inactive calls.

The target of assay [1] is Albumin (Bos taurus) (UniProt P02769). The assay is described as follows: bovine serum albumin binders on microarray, profiling panel, artefact control for SMM control protein annotation, biochemical, small-molecule microarray, Alexa647 label, 635/667 nm fluorescence (AID 1118).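 Note: score merges 667 nm emission intensity and signal-to-noise per printed compound spot.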 As to conditions: BSA-A647 binding, fluorescence 635 nm, higher = more signal.
Sequence of Albumin (Bos taurus) (P02769 whole entry, looked up): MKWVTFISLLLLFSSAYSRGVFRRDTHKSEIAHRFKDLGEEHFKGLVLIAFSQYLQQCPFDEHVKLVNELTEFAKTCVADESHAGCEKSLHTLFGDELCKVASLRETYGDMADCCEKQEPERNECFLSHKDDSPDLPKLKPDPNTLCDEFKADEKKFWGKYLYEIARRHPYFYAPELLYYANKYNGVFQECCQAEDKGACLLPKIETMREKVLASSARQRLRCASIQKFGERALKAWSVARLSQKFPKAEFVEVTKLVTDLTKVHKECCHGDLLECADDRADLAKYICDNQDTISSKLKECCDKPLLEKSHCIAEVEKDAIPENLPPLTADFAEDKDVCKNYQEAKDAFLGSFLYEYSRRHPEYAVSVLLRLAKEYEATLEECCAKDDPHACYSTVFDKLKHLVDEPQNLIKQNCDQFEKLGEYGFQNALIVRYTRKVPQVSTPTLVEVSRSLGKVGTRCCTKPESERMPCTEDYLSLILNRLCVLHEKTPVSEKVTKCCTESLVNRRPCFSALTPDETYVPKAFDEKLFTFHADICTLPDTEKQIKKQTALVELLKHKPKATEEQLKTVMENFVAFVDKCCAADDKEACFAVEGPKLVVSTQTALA
A short description of assay [2]: small-molecule microarray binders of probe aXIP, primary screen, biochemical, NeuroSMM set, 635/667 nm fluorescence (AID 1119).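 Note: probe is the protein aXip251-270 applied at 1 µg/mL to compound-printed slides; binding of probe to printed compounds measured as 667 nm fluorescence plus signal to noise.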 As to conditions: higher = more signal, called active from +8 up or from −8 down.
A short description of assay [3]: small-molecule binders of probe aNOTCH3, primary screen, biochemical, small-molecule microarray, 635/667 nm fluorescence (AID 1120).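 Note: probe is a biotin-tagged antibody raised against NOTCH3 rather than NOTCH3 protein; score merges spot fluorescence near 667 nm with spot signal to noise.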 As to conditions: higher = more signal.
The nature of assay [4]: small-molecule binders of probe aNOTCH2, primary screen, biochemical, small-molecule microarray, 635/667 nm fluorescence (AID 1121).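 Note: score merges feature fluorescence read at 667 nm with its signal to noise.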 As to conditions: higher = more signal.
The target in assay [5] is Carbonic anhydrase 2 (Homo sapiens) (UniProt P00918). The assay is described as follows: CAII small-molecule binders, profiling panel, biochemical, small-molecule microarray, Alexa647-labelled CAII (AID 1122). As to conditions: CAII-A647 binding fluorescence, higher = more signal.
Assay [6] is described as follows: COS7 lysate on small-molecule microarray, probe aHis, 635 nm (AID 1123).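 Note: z-score combines 667nm fluorescence intensity with signal-to-noise per printed compound spot.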 As to conditions: COS7 cell lysate, fluorescence, higher = more signal.
Assay [7] in a line: compound binding in COS7 lysate, probe aLAP1, primary screen, cell lysate, small-molecule microarray (AID 1124).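 Note: lysate comes from COS7 cells expressing LAP1 and is applied at 0.3 µg/mL; score merges spot fluorescence near 667 nm with signal-to-noise over triplicate slides.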 As to conditions: probe aLAP1, fluorescence, higher = more signal.
Assay [8] has as its system Sam68 (KHDRBS1). Kind of assay: Sam68 small-molecule binders, primary screen, biochemical, small-molecule microarray, 635 nm fluorescence (AID 1125).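 Note: score merges 667 nm channel intensity with signal to noise over triplicate slides.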 As to conditions: small-molecule microarray binding, higher = more signal.
Assay [9] relates to Chordin-like protein 2 (CHRDL2). The assay is described as follows: CHRDL2 small-molecule binders, primary screen, biochemical, small-molecule microarray, 635 nm fluorescence (AID 1126).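 Note: printed compound slides probed with Chrdl2 protein at 4 µg/mL for 1 h at 4 C; score merges 667 nm emission intensity with signal to noise over three replicate slides.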 As to conditions: small-molecule microarray binding, fluorescence 635 nm; higher = more signal.
Assay [10] deals with Concanavalin-A (Canavalia ensiformis) (UniProt P02866). The assay is described as follows: ConA small-molecule binders, primary screen, artefact control for SMM control protein annotation, biochemical, small-molecule microarray, Alexa647 label, 635 nm (AID 1127).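 Note: z combines 667 nm emission intensity with signal-to-noise across three replicate slides.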 As to conditions: ConA-A647 binding fluorescence, higher = more signal.
Sequence of Concanavalin-A (Canavalia ensiformis) (P02866 whole entry, looked up): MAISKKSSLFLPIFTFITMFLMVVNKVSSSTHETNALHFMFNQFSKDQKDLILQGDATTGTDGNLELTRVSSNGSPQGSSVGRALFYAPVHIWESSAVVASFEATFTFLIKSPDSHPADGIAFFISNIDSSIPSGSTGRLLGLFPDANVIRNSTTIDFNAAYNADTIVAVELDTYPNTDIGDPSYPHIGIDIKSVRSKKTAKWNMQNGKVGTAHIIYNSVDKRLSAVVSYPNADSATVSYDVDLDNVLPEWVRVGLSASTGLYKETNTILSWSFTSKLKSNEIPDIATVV
A short description of assay [11]: anti-His antibody binders, primary screen, artefact control for SMM control protein annotation, biochemical, small-molecule microarray, 635 nm fluorescence (AID 1128).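 Note: score merges feature fluorescence with signal-to-noise for each printed compound spot.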 As to conditions: anti-His Alexa647 antibody binding, higher = more signal.
Assay [12] concerns Human papillomavirus type 1a E7 protein (residues 1-88). The assay is described as follows: HPV1a E7 small-molecule binders, primary screen, biochemical, small-molecule microarray, residues 1-88, 635 nm (AID 1129). As to conditions: small-molecule microarray binding, fluorescence 635 nm; higher = more signal.
The target in assay [13] is Focal adhesion kinase 1 (Homo sapiens) (UniProt Q05397). Kind of assay: small-molecule microarray binders of FAK, primary screen, biochemical, 635/667 nm fluorescence, BSA, DTT (AID 1130).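 Note: composite of spot emission at 667 nm and signal to noise over triplicate slides.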 As to conditions: PTK2 binding, 635 nm fluorescence, higher = more signal.
Sequence of Focal adhesion kinase 1 (Homo sapiens) (Q05397 whole entry, looked up): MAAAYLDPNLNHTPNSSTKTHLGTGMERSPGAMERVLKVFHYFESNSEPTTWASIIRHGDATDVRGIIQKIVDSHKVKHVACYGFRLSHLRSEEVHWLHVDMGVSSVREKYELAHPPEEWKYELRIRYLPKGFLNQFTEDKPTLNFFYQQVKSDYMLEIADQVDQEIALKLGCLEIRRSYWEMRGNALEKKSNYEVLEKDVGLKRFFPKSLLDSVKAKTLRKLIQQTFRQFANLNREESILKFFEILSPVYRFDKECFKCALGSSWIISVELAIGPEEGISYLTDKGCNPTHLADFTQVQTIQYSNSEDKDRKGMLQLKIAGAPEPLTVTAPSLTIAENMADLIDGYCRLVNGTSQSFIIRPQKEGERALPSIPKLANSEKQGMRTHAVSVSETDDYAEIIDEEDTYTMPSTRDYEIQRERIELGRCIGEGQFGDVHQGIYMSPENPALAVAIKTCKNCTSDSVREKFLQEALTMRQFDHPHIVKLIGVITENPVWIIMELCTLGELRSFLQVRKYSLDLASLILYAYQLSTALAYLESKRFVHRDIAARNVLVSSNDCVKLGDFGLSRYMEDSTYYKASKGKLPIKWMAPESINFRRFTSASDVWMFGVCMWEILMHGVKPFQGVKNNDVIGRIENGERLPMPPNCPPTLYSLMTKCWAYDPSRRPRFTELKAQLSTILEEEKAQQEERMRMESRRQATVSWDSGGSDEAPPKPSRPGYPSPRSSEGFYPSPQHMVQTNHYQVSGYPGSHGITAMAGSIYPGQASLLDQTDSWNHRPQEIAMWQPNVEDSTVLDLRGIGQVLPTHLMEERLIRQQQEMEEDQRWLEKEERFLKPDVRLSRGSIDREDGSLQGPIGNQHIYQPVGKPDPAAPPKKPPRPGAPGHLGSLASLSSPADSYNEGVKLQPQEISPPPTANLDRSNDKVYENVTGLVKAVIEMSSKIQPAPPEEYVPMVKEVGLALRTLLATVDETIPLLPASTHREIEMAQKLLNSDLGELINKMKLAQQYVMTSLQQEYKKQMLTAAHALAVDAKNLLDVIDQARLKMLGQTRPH
The subject of assay [14] is Fibrinogen (Alexa647-labelled). The assay is described as follows: fibrinogen binders on compound microarrays, profiling panel, artefact control for SMM control-protein annotation, biochemical, small-molecule microarray, 635/667 nm fluorescence (AID 1131).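 Note: z-score merges 667 nm fluorescence with per-spot signal-to-noise over triplicate slides.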 As to conditions: fibrinogen-A647 binding fluorescence, higher = more signal.
In assay [15] the target is Follistatin (Homo sapiens) (UniProt P19883). The assay is described as follows: follistatin binders on small-molecule microarrays, primary screen, biochemical, small-molecule microarray, 635/667 nm fluorescence (AID 1132). As to conditions: FST binding, 635 nm fluorescence, higher = more signal.
Sequence of Follistatin (Homo sapiens) (P19883 whole entry, looked up): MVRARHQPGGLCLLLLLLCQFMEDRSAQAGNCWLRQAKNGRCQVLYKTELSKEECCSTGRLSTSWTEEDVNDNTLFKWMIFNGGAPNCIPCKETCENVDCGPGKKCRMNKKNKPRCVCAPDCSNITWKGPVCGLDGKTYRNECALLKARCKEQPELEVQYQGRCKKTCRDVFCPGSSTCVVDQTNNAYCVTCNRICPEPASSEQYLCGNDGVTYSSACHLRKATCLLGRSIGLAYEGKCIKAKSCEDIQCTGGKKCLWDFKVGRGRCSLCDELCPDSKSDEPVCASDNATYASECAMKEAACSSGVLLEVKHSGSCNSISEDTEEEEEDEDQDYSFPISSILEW
For assay [16], the target named is Fibroblast growth factor 2 (Homo sapiens) (UniProt P09038). Kind of assay: FGF2 binders on small-molecule microarrays, primary screen, biochemical, small-molecule microarray, 635/667 nm fluorescence (AID 1133). As to conditions: small-molecule microarray binding, FGF2, fluorescence 635/667; higher = more signal.
Sequence of Fibroblast growth factor 2 (Homo sapiens) (P09038 whole entry, looked up): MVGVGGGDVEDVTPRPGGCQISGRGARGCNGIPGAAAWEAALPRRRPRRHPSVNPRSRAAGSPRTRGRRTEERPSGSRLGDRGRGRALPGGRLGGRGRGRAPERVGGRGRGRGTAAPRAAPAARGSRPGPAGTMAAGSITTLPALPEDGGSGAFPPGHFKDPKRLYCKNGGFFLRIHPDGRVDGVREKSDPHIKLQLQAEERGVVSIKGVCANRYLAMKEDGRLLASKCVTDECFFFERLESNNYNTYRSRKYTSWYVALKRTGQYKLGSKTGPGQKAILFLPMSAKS
Assay [17] can be described thus: mitochondrial membrane potential change in A549 cells, profiling panel, cell-based, JC-1 fluorescence, basal, 24 h, 100 nL (AID 1138).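 Note: A549 lung adenocarcinoma cells under basal conditions with no added stimulus; test concentration not given here.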 As to conditions: higher = more signal.
For assay [18], the system named is Lefty1. Kind of assay: Lefty1 binders on small-molecule microarrays, primary screen, biochemical, small-molecule microarray, 635/667 nm fluorescence (AID 1139). As to conditions: small-molecule microarray binding, fluorescence 635/667; higher = more signal.
Assay [19] has as its system wheat germ agglutinin (Triticum aestivum), Alexa647-labelled. The assay is described as follows: wheat germ agglutinin binders on compound microarrays, profiling panel, artefact control for SMM control-protein annotation, biochemical, small-molecule microarray, 635/667 nm fluorescence (AID 1140).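 Note: score merges 667 nm feature emission with signal to noise over triplicate slides.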 As to conditions: WGA-A647 binding, 635 nm fluorescence, higher = more signal.

Assay [20] deals with Luciferin 4-monooxygenase (Photinus pyralis) (UniProt P08659). The assay is described as follows: firefly luciferase enzyme inhibitors, primary screen, biochemical, luminescence, purified enzyme, 2006 set (AID 1141).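 Note: cell-free assay with purified firefly luciferase at 100 ng per well in PBS; test concentration not given here.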 As to conditions: SteadyGlo luminescence, 30 min, higher = more signal, called active from +8 up or from −8 down.
Sequence of Luciferin 4-monooxygenase (Photinus pyralis) (P08659 whole entry, looked up): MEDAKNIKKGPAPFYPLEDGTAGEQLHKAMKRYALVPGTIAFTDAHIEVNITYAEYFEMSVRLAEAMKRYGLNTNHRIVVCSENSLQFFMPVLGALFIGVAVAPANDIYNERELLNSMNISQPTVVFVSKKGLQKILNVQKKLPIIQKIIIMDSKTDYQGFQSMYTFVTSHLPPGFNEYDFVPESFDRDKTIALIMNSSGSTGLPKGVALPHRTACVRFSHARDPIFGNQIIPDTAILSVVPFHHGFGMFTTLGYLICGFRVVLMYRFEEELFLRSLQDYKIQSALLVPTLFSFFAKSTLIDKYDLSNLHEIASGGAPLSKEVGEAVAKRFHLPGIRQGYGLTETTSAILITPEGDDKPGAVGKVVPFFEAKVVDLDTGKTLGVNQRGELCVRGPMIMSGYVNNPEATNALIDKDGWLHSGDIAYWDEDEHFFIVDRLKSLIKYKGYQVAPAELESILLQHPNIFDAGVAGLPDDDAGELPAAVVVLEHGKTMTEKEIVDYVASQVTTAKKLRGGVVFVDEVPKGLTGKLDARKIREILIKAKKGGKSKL

With `COC(=O)C[C@@H]1C[C@H](C)[C@]2(O1)C(=O)N(Cc1ccccc1)c1ccc(NC(C)=O)cc12`, the composite z-score is -0.211 in assay [1]; -0.116 in assay [3]; -0.185 in [4]; -0.153 in assay [5]; 0.117 in assay [6]; -0.0791 in [7]. Also, the composite z-score was -0.506 in [8]; 0.343 in [9]; 0.0104 in assay [10]; 0.716 in assay [11]; 0.453 in assay [12]; -0.183 in [13]. Moreover, the composite z-score was 0.458 in assay [14]; 0.431 in [15]; 0.471 in assay [16]; 0.488 in assay [18]; -0.259 in assay [19]. For the same compound, the composite Z-score in [2] is -0.209 (inactive). The values for the z-score in assay [17] and in assay [20] were -1.05 and 0.0257 (inactive), respectively.

Consider `CCN(CC)c1ccc(N2CC=CC34O[C@@H]5/C=C\CCCOC(=O)C5[C@H]3C(=O)N(C(CO)C(C)C)[C@@H]4C2=O)cc1` (stereo not given in full), for which the composite z-score in assay [1] is -1.18; in assay [3], -0.165; in assay [4], -0.123; in assay [5], 0.827; in [6] it was -0.21; in [7] it was -0.32. The composite z-score was -0.384 in assay [8]; -0.684 in [9]; -0.467 in [10]; 1.02 in [11]; -1.04 in assay [12]; 0.409 in [13]. Moreover, the composite z-score is -1.1 in [14]; -0.45 in assay [15]; -0.593 in assay [16]; -0.217 in assay [18]; -0.615 in assay [19]. In addition, the composite Z-score in assay [2] was 0.0855 (inactive). The z-score in [17] is 0.8; in assay [20] it was -0.557 (inactive).

`C=CCNC(=O)[C@@H]1[C@H]2C(=O)O[C@H](c3ccccc3)[C@H](c3ccccc3)N2[C@H](c2ccccc2OCCO)[C@@]12C(=O)Nc1ccc(C#CC3=CCCCC3)cc12`: the composite z-score in assay [1] was 0.482; in assay [3] it was 0.0105; in assay [4], -0.0907; in [5], 0.271; in [6], 2.18; in assay [7], 0.536. The composite z-score in assay [8] was 1.3; in assay [9] it was 0.436; in [10], 0.99; in assay [11] it was 1.57; in [12], 1.22; in assay [13] it was 0.683. In addition, the composite z-score in assay [14] came out at 0.9; in [15], 1.21; in assay [16], 1.02; in [18] it was 1.12; in [19], 0.971. For the same compound, the composite Z-score in assay [2] is -0.224 (inactive). Besides, the z-score is -1.55 in assay [17] and -1.48 (inactive) in [20].

As for `COCCOC(=O)N1C(=O)[C@@]2(c3cc(C#CCNC(N)=O)ccc31)[C@H](c1ccc(OCCO)cc1)N1[C@H](c3ccccc3)[C@H](c3ccccc3)OC(=O)[C@H]1[C@@H]2C(=O)N1CCc2cc(OC)c(OC)cc2C1`, the composite z-score in assay [1] is -1.03; in assay [3] it was 0.112; in assay [4], -0.0349; in [5], 0.22; in assay [6], 0.592; in assay [7], 0.127. Besides, the composite z-score in assay [8] turned out to be 0.498; in assay [9] it was 0.756; in [10], 0.878; in assay [11] it was 0.276; in [12], 0.665; in assay [13], 0.145. The composite z-score stood at 0.531 in assay [14]; 1.38 in assay [15]; 1.2 in assay [16]; 0.658 in [18]; 0.848 in assay [19]. Moreover, the composite Z-score in assay [2] is -0.0505 (inactive). Also, the z-score in assay [17] is -1.41; in assay [20], -0.702 (inactive).

As to `Cc1ccc(S[C@]2(C(=O)NC3CC3)CC(=O)N(C3CCCCC3)[C@@H]2c2ccc(CO)cc2I)cc1`, the composite z-score was 0.599 in assay [1]; 0.0426 in assay [3]; -0.123 in [4]; 0.408 in assay [5]; 1.31 in assay [6]; 0.396 in [7]. Besides, the composite z-score came out at 1.28 in [8]; 0.0261 in assay [9]; 0.896 in assay [10]; 0.104 in assay [11]; 1.21 in assay [12]; 0.176 in assay [13]. Moreover, the composite z-score in assay [14] was 0.304; in assay [15], 1.26; in [16] it was 0.341; in [18], 0.87; in [19], 0.368. Further, in assay [2], the composite Z-score is -0.186 (inactive). Besides, the values for the z-score in assay [17] and in assay [20] were 1.69 and 1.06 (inactive), respectively.
